Bioassay records from PubChem BioAssay.
SNCA expr inhib = inhibitors of alpha-synuclein (SNCA) gene expression; HEK-293 SNCA-luciferase knock-in, luminescence, 24 h; Potency, µM (titrated, usually from 57.2 µM), for the others: at the highest dose activity change, negative = inhibition, hits mostly inhibitors; 0.17% of 140,000 active;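 further: plate controls were DMSO cells for no effect and cell-free wells for full effect; nearly all actives have a fitted effect of over 45% in size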
Luciferase inh = inhibitors of firefly (Photinus pyralis) luciferase | purified P. pyralis luciferase, luminescence, biochemical | Potency, µM (series often up to 115 µM), hits mostly inhibitors | 2.5% of 76,000 active | AID 1347043; further: nearly all actives have a fitted effect of over 65% in size
Target sequence (P08659 whole entry, looked up): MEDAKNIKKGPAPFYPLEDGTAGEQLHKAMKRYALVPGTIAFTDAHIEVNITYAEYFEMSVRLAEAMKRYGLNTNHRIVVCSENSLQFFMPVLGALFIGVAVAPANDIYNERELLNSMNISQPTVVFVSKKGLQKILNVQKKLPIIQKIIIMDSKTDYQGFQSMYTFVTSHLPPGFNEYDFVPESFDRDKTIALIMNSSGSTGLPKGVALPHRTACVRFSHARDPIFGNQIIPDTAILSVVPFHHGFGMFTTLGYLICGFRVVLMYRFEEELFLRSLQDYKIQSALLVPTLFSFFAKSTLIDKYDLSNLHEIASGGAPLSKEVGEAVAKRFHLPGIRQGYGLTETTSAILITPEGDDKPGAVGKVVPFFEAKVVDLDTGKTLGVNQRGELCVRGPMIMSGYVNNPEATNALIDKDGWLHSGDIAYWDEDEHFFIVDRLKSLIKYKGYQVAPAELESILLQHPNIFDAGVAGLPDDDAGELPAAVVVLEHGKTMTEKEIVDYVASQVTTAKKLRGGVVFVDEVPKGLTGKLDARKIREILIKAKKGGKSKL
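Luminescence read by CCD imaging after purified firefly luciferase (10nM final) was added to substrate buffer holding 10uM D-luciferin and 10uM ATP, pH 7.5, pre-dosed with compound.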
NIH3T3 tox = kills NIH 3T3 cells; NIH 3T3 viability, CellTiter-Glo ATP luminescence, 48-72 h; Potency, µM (series often up to 96.7 µM), inactives show top-dose activity change, negative = cytotoxicity, usual class: inhibitors; 4.3% of 94,000 active; AID 1345082; further: nearly all actives have a fitted effect of over 55% in size
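ATP-dependent luminescence (CellTiter-Glo) served as the viability signal for NIH 3T3 cells treated with compound for 48 or 72 hr at 37 °C.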
NPR1 antag = antagonists of human natriuretic peptide receptor Npr1 | HEK293 hNpr1 GloSensor cGMP, ANP-stimulated luminescence | Potency, µM (highest dose often 46.3 µM), inactives show top-dose activity change, negative = inhibition, most hits filed as inhibitors | 1.6% of 76,000 active | AID 1347048; calls by dose curve; further: nearly all actives have a fitted effect of over 60% in size
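HEK293 cells stably expressing human Npr1 and cGMP GloSensor pGS-40F, loaded 2 h with 2% GloSensor reagent, given compound 30 min at room temperature. Luminescence read before and 20 min after 0.1 nM hNppA.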
HEK cytotox = kills HEK 293 cells; HEK 293 viability, ATP luminescence (CellTiter-Glo), 48-72 h; Potency, µM (titrated, usually from 115 µM), without a hit: at the highest dose activity change, negative = cytotoxicity, actives largely listed as inhibitors; 6.6% of 94,000 active; further: nearly all actives have a fitted effect of over 60% in size
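Viability of HEK 293 cells, plated at 250 cells/well, was judged by cellular ATP after compound treatment for 48 or 72 hr. Luminescence was imaged 10 min after CellTiter-Glo addition at room temperature.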
HEK293 viab = counter-screen for SNCA expression inhibitors: cell viability | HEK-293-SNCA-luc viability, GF-AFC fluorescence, 24 h | 0.12% of 150,000 active | Potency, µM (doses to about 57.1 µM), inactives show at the highest dose activity change, negative = cytotoxicity, most hits filed as cytotoxic;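 further: 0% = DMSO-treated cells and -100% = medium-only wells without cells; nearly all actives have a fitted effect of over 30% in size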
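HEK-293-SNCA-luc cells (1500/well) plated 24 h, then exposed 24 h to a dilution series; GF-AFC added 30 min at 37C, fluorescence 405/540 nm; normalised to medium-only and DMSO wells, Hill fit.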
An asterisk follows results filed as active; [ ] = another dose, or the depositor's remark. Most compounds without a hit are left out; they make up all but 7.4% or so of the library. Unless noted, the call rests on the fitted dose curve; in most records, active means well fitted curve in the direction sought with a large enough effect; inconclusive means small, poorly fitted or top-dose-only effect, or another doubt; inactive means no such curve, though single readings can be large; an effect the other way counts as inactive or inconclusive. Unless noted, on the % scale 0 is the no-effect control and ±100 the full control effect; potency means the concentration at half of the fitted maximal effect.

`COC(=O)N1CCC[C@@H]1C(=O)N1CCC(N2CCOC2=O)CC1` gave SNCA expr inhib 4%[87.6 µM], NIH3T3 tox -10%[138 µM], HEK cytotox inactive and HEK293 viab 4%[87.6 µM].
Cc1cc(C)n(-c2cccc(CN(C)C(=O)c3cn(Cc4ccc(Cl)cc4)nn3)c2)n1 was read as SNCA expr inhib -25%, Luciferase inh inactive, NIH3T3 tox inconclusive, NPR1 antag -25%, HEK cytotox inconclusive and HEK293 viab -3%.
For COc1ccccc1-c1cccc(C(=O)N2CCC[C@H]2C(=O)N2CCOCC2)c1 the results were SNCA expr inhib -8%, NIH3T3 tox -31%, HEK cytotox -5% and HEK293 viab 9%[12.5 µM].
For COc1ccc(-c2cc(C[C@H]3CNCC[C@H]3CC(=O)NCc3ccc4c(c3)OCO4)no2)cc1 the results were SNCA expr inhib inconclusive, Luciferase inh inactive, NIH3T3 tox 79µM*, NPR1 antag -16%, HEK cytotox inconclusive and HEK293 viab 5%.
For Cc1ccc(-n2nc(C)c([C@@H]3C=C[C@@H](NCc4ccc(F)cc4)C3)c2C)cc1Cl the results were SNCA expr inhib -2%[87.6 µM], Luciferase inh 45µM*, NIH3T3 tox inconclusive, NPR1 antag -30%[70.6 µM], HEK cytotox 32µM* and HEK293 viab inconclusive.
Screening COc1cccc(-c2nc3cnccn3c2NCCC(=O)N2CCc3ccccc32)c1 returned SNCA expr inhib 10%, Luciferase inh inactive, NIH3T3 tox -9%, NPR1 antag 1%, HEK cytotox inconclusive and HEK293 viab 24%.
`Cc1ccc(SC2CCN(Cc3cc4n(n3)CCNC4)CC2)cc1` gave SNCA expr inhib -25%, Luciferase inh inactive, NIH3T3 tox 14µM*, NPR1 antag 1%, HEK cytotox 14µM* and HEK293 viab -14%.
For COc1cccc(CNC(=O)Nc2ccc3c(c2)N(C)C(=O)c2ccccc2S3)c1 the results were SNCA expr inhib -62% and HEK293 viab -15%.
c1ccc(-c2ccnc(NCC3OCCc4ccccc43)n2)nc1 (stereo not given) was read as SNCA expr inhib 29%, Luciferase inh 45µM*, NIH3T3 tox inconclusive, NPR1 antag -11%, HEK cytotox 40µM* and HEK293 viab -1%.
`O=C(Nc1ccccc1)N1CCC(Oc2ccccc2-c2nc(-c3ccccc3)no2)C1` (stereo not given) gave SNCA expr inhib -23%, Luciferase inh inconclusive, NIH3T3 tox 32µM*, NPR1 antag 0%, HEK cytotox 25µM* and HEK293 viab -29%.
Screening COCC(=O)N1CC(N2C(=O)c3c(c(C)nn3-c3ccccc3)C2C2CC2)C1 (stereo not given) returned NIH3T3 tox 112µM* and HEK cytotox -14%[172 µM].
For CC1(COCC2CC2)COc2ccc(C(=O)Nc3ccc4[nH]ccc4c3)cc2N1 (stereo not given) the results were SNCA expr inhib 7.1µM*, Luciferase inh 16µM*, NIH3T3 tox 45µM*, NPR1 antag inconclusive, HEK cytotox inconclusive and HEK293 viab inconclusive.
`O=C(NC1CCN(c2cc(-c3ccc(F)cc3)[nH]n2)C1)c1cc(Cl)ccc1F` (stereo not given) gave SNCA expr inhib -17%, Luciferase inh inactive, NIH3T3 tox 35µM*, NPR1 antag -18%, HEK cytotox inconclusive and HEK293 viab -11%.
For Cc1ccc(N2C(=S)N[C@H]3[C@@H](O)[C@H](O)C[C@@H](C(=O)NCc4cccs4)[C@H]32)cc1Cl the results were SNCA expr inhib inconclusive, Luciferase inh inconclusive, NIH3T3 tox inconclusive, NPR1 antag -2%, HEK cytotox 79µM* and HEK293 viab 5%.
Screening O=C1NC2(CCN(Cc3ccsc3)C2)Oc2ccccc21 (stereo not given) returned SNCA expr inhib 74%[87.6 µM], Luciferase inh inactive, NIH3T3 tox -27%[138 µM], NPR1 antag 15%[70.6 µM], HEK cytotox -29%[172 µM] and HEK293 viab 6%[87.6 µM].
O=C(c1ccco1)N1CCCn2cc(-c3ccccc3F)nc21 was read as SNCA expr inhib 6%, Luciferase inh inactive, NIH3T3 tox -13%, NPR1 antag -8%, HEK cytotox -16% and HEK293 viab 2%.
For CN(C)[S+](=O)([O-])c1ccc2c(c1)OCCN(Cc1cc(F)ccc1F)C2 the results were SNCA expr inhib -23%[87.6 µM], Luciferase inh inactive, NIH3T3 tox inconclusive, NPR1 antag -4%[70.6 µM], HEK cytotox inconclusive and HEK293 viab -2%[87.6 µM].
Screening CC(=O)N1CCCN(c2cc(Cl)nc3ccnn23)CC1 returned SNCA expr inhib 33%[87.6 µM], Luciferase inh inactive, NIH3T3 tox -19%[138 µM], NPR1 antag 31%[70.6 µM], HEK cytotox -22%[172 µM] and HEK293 viab 10%[87.6 µM].
For Cc1ccc(-n2ncc3c(N4CCN(c5ccc(F)cc5)CC4)ncnc32)cc1 the results were SNCA expr inhib -1% and HEK293 viab 1%.
`O=C(Nc1ccccc1)N1CCCC(c2nc(CCOc3ccc(F)cc3)no2)C1` (stereo not given) gave SNCA expr inhib 40%, Luciferase inh inactive, NIH3T3 tox -24%, NPR1 antag -30%, HEK cytotox inconclusive and HEK293 viab 3%.
`Cn1ncc2c(C(=O)NCc3ccc(F)cc3)cc(-c3ccc(Cl)nc3)nc21` gave SNCA expr inhib 10%, NIH3T3 tox inconclusive, HEK cytotox 40µM* and HEK293 viab -17%.
Screening CC(C)C[C@@H]1N[C@H](C(=O)N2CCOCC2)Cc2cn(CC3CC3)c3cccc1c23 returned SNCA expr inhib 9%[87.6 µM], Luciferase inh inactive, NIH3T3 tox inconclusive, NPR1 antag -14%[70.6 µM], HEK cytotox 89µM* and HEK293 viab -4%[87.6 µM].
For O=C(c1ccc[nH]c1=O)N1CCC(n2cc(-c3nc(-c4ccccc4)no3)nn2)CC1 the results were SNCA expr inhib 71%, Luciferase inh inconclusive, NIH3T3 tox -28%, NPR1 antag -14%, HEK cytotox 6% and HEK293 viab -3%.
CN(C)c1cc(=O)c2ccnc(-c3ccccc3F)c2o1 was read as SNCA expr inhib -13%[87.6 µM], Luciferase inh inactive, NIH3T3 tox 45µM*, NPR1 antag 3%[70.6 µM], HEK cytotox inconclusive and HEK293 viab 0%[87.6 µM].
Screening Cn1cc(CN2CCN(c3cnccn3)CC2)c(-c2ccc(C3CCCCC3)cc2)n1 returned SNCA expr inhib 42%, Luciferase inh 22µM*, NIH3T3 tox 79µM*, NPR1 antag 6%, HEK cytotox 25µM* and HEK293 viab 1%.
`CCCCC1C=CCN1C(=O)c1cc(COc2ccc(F)cc2F)[nH]n1` (stereo not given) gave SNCA expr inhib 10%, Luciferase inh inactive, NIH3T3 tox inconclusive, NPR1 antag -1%, HEK cytotox inconclusive and HEK293 viab -5%.
